This is a sample that favours compounds with a hit; in the whole collection about 2.3% have one here.
CHRM1 PAM = human M1 muscarinic receptor positive allosteric modulators, primary screen, CHO-K1 cells, Fluo-8 calcium fluorescence, 1536-well; Muscarinic acetylcholine receptor M1 (Homo sapiens), P11229; AID 588819, 2011; CHO-K1 hM1, ACh EC20; 0% = ACh EC20, 100% = maximal ACh; activation, % at 3 µM; 360,000 tested, 0.088% active; in the data active means activation above about 19%, passing the limit was not always enough
Target sequence (P11229 whole entry, looked up): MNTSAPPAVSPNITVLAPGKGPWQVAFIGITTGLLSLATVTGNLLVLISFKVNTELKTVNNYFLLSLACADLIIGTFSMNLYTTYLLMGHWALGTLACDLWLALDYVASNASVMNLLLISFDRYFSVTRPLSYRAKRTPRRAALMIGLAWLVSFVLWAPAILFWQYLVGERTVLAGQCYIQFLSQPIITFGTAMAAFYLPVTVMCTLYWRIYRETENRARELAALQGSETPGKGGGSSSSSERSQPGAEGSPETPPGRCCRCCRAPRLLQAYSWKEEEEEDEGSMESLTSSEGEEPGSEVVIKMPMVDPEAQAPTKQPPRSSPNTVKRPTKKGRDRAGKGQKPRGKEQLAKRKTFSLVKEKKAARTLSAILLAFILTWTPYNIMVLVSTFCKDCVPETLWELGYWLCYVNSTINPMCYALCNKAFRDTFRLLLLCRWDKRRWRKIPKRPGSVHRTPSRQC
M1 PAM parental = nonselective calcium activators in parental CHO-K1 cells, primary screen, counter-screen for M1 PAM project, cell-based, Fluo-8 calcium fluorescence, full deck, 1536-well | 360,000 tested, 0.02% active | activation, % at 3 µM | ATP EC20; 0% at ATP EC20, 100% at ATP max | AID 602247, 2012;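 active means activation above the run cutoff, the mean activation of all test compounds plus 3 SD, cut at about 40% in these data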;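 further: peak over basal fluorescence ratio in a 140 s read after ATP addition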
M1 antag = human M1 muscarinic receptor antagonists, primary screen, CHO-K1 cells, Fluo-8 calcium fluorescence, 1536-well. Muscarinic acetylcholine receptor M1 (Homo sapiens), P11229. CHO-K1 hM1, ACh EC80 antagonist. inhibition, % at 3 µM. 360,000 tested, 1.3% active;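 active means percent inhibition above its own plate's cutoff, namely the mean of that plate's compound wells plus 3 SD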;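 further: peak over basal fluorescence ratio during 140 s after agonist addition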
CHRM1 agonist = human M1 muscarinic receptor agonists, primary screen, Fluo-8 calcium fluorescence, CHO-K1 cells, HTS | CHO-K1 hM1, agonist mode; 0% DMSO, 100% acetylcholine EC100 | activation, % at 3 µM | 360,000 tested, 0.33% active | Muscarinic acetylcholine receptor M1 (Homo sapiens), P11229;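 active means activation above the run's mean compound activation plus 3 SD, cut at about 16% in these data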;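 further: peak over basal fluorescence ratio within a 140 s kinetic read after compound addition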
CHO-K1 Ca antag = nonselective inhibitor or artifact in parental CHO-K1 cells | 360,000 tested, 0.6% active | inhibition, % at 3 µM | ATP-induced calcium, Fluo-8 fluorescence;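 active means inhibition above a per-plate cutoff, the plate's mean sample inhibition plus 3 SD, cut at about 24% in these data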
CHO-K1 Ca ag = counter-screen for M1 agonists: effect in parental CHO-K1 cells. Fluo-8 calcium fluorescence; scaled to maximal ATP response, vehicle zero. activation, % at 3 µM. 360,000 tested, 0.48% active. AID 602248, 2012; in the data active means activation above about 15%;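 further: untransfected CHO-K1 host cells lacking M1 receptor as counterscreen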
Of the large screens only hits and unclear results are named; the others gave an inactive call.

CC(CN1CCCCC1)OC(=O)C1c2ccccc2Oc2ccccc21 (stereo not drawn)	M1 antag 87
COc1cccc(N2CC(C(=O)Nc3nnc(SCc4ccccn4)s3)CC2=O)c1 (stereo not drawn)	none
CCCCNc1c(-c2ccc(OC)c(SC3CCCCC3)c2)nc2ccc(C)cn12	M1 antag 49, CHO-K1 Ca antag 33
O=C(c1sccc1-c1ccccc1)N1CCN(S(=O)(=O)c2ccccc2F)CC1	none
CCOC(=O)C(Cc1ccccc1)C(=O)Nc1ccc(N(CC)CC)cc1 (stereo not drawn)	M1 antag 33
CNCC/C=C1/c2ccccc2CSc2ccccc21	M1 antag 95.0
COC(=O)c1[nH]c2cccc(OC)c2c1NC(=O)CN(C)CC1OCCO1	CHO-K1 Ca antag 24
CN1/C(=C/c2cccc[n+]2CCO)Sc2ccccc21	none
OCCNCc1cc(Br)ccc1OCc1ccc(Cl)cc1	CHRM1 agonist 23
CCOc1cc(S(=O)(=O)NCc2cccs2)ccc1Cl	none
CC(=O)N1CCc2cc(S(=O)(=O)NCCC(=O)NC3CCCc4ccccc43)ccc21 (stereo not drawn)	none
COc1ccc(C(CCNCc2ccc(OC(C)C)cc2)C(C)C)cc1 (stereo not drawn)	M1 antag 35.5
O=C(CC1NCCc2ccccc21)Nc1ccccc1 (stereo not drawn)	none
COc1ccc(N2CCN(C(=O)Cn3c(=O)[nH]c4ccsc4c3=O)CC2)cc1	none
CCN(CC(=O)Nc1cc(S(=O)(=O)N2CCCCC2)ccc1Cl)Cc1ccccc1	CHO-K1 Ca antag 36
O=S(=O)(c1ccccc1F)N1CCC(Oc2ccc(-n3cnnn3)cc2)CC1	CHO-K1 Ca ag 22
O=[N+]([O-])c1ccc(-c2cnc(SC(c3ccccc3)c3ccccc3)[nH]2)cc1	M1 antag 26
O=C(c1ccc(OC2CCN(C/C=C/c3ccccc3)CC2)cc1)N1CCCCC1	M1 antag 29.5
O=C(NCc1ccccc1)c1ccc(CN2CCC(Cc3ccccc3)CC2)cc1	CHO-K1 Ca ag 26.8
COc1ccc(Nc2c3c(nc4ccccc24)CCC3)cc1	none
O=C(COc1ccc2ccccc2c1Br)Nc1ncn[nH]1	CHO-K1 Ca ag 19
Cn1c(SCc2cccc([N+](=O)[O-])c2)nc2ccccc2c1=O	M1 antag 36
Cc1nc2ccc(Cl)cc2c(-c2ccccc2Cl)c1CC(=O)O	none
CC(C)n1nnnc1SCC(=O)N(C)C1CCS(=O)(=O)C1 (stereo not drawn)	none
Clc1ccc(-c2ccc(-c3nn4c(-c5ccco5)nnc4s3)o2)cc1	none
CCOC(=O)C1CCN(Cc2ccc(C(=O)OC)cc2)CC1	M1 antag 67, CHRM1 agonist 43
Cc1c(S(=O)(=O)Nc2ccc(Br)cc2)c(=O)n(C)c(=O)n1C	M1 antag 30.2
COc1ccc2c(c1)C(CC(C)=O)N(c1ccc(-c3cccs3)cc1)C(c1ccsc1)=C2 (stereo not drawn)	none (no result: CHRM1 PAM, M1 antag, CHRM1 agonist)
CCCOC(=O)c1ccc(Oc2coc3c(CN(CC)CC)c(O)ccc3c2=O)cc1	M1 antag 89
COc1ccc(CN(C)C(=O)c2cc(S(=O)(=O)N3CCCCCC3)ccc2OC)cc1OC	none
CC1(C)CC(=O)C2=C(C1)NC(SCC(=O)Nc1ccccc1)=C(C#N)C21CCCCC1	none
CC(C)c1c(C(=O)N/N=C/c2ccc(C(F)(F)F)cc2)nnn1-c1nonc1N	CHRM1 agonist 21.0
CCOC(=O)C1CCN(C(=O)Nc2ccc(OC(F)(F)F)cc2)CC1	none
CN1CCc2nc3ccc(Cl)cc3c(-c3ccccc3Cl)c2C1	M1 antag 93
CCOC(=O)c1oc2c(C)c(O)ccc2c(=O)c1-c1nncn1-c1ccccc1	CHO-K1 Ca antag 31
Nc1nonc1-n1nnc(C(=O)N/N=C/c2ccccn2)c1CNc1ccccc1	none
O=C(CN1CCN(S(=O)(=O)c2ccc(Br)cc2)CC1)Nc1ccc(F)cc1	none

High-throughput results (PubChem)
